Assay in all cases: NCI-60 one-dose screen, 48 h (100 = growth as untreated, 0 = no growth, -100 = all killed)
In one assay the test system is HCT-15 colon. The note with it: 10 µM unless noted.
Another assay has as its system HT29 colon. The following applies: 10 µM unless noted.
The next assay has as its system SNB-75 CNS. The note with it: 10 µM unless noted.
For the next assay, the system named is SNB-19 CNS. The note with it: 10 µM unless noted.
A further assay deals with U251 CNS. The following applies: 10 µM unless noted.
In the next assay the test system is PC-3 prostate. The following applies: 10 µM unless noted.
The subject of another assay is SK-MEL-5 melanoma. The note with it: 10 µM unless noted.
The subject of another assay is UACC-62 melanoma. The following applies: 10 µM unless noted.
A further assay relates to LOX IMVI melanoma. The following applies: 10 µM unless noted.
In the next assay the test system is SK-MEL-28 melanoma. The following applies: 10 µM unless noted.
Another assay relates to SK-MEL-2 melanoma. The note with it: 10 µM unless noted.
In the next assay the test system is EKVX NSCLC. The following applies: 10 µM unless noted.
A further assay concerns SN12C renal. The following applies: 10 µM unless noted.
For a further assay, the system named is UO-31 renal. The following applies: 10 µM unless noted.
For another assay, the system named is TK-10 renal. The note with it: 10 µM unless noted.
Another assay relates to CAKI-1 renal. The note with it: 10 µM unless noted.
In a further assay the test system is A498 renal. The note with it: 10 µM.
For the next assay, the system named is HL-60(TB) leukemia. The following applies: 10 µM unless noted.
Another assay has as its system CCRF-CEM leukemia. The following applies: 10 µM unless noted.
In another assay the test system is ACHN renal. The note with it: 10 µM unless noted.

Molecules are shown by their SMILES. The panel holds about 83,000 compounds, 20% with a hit somewhere; the sample as a whole holds those more often.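 Method: cells in 96-well plates; compound added at one concentration; 48 h incubation; percent growth measured; values under 10 scored active.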 A number with no mark means an inactive call. Activity calls are given as the source filed them.

Take `O=C(CN1CCN(C(=O)c2ccco2)CC1)Nc1ccc(Cl)cc1C(=O)c1ccccc1Cl`: the growth with HCT-15 colon is 81.9%; in the assay with HT29 colon, 89.4%; in the assay with SNB-75 CNS it was 67.8%; in the assay with SNB-19 CNS, 99.2%; in the assay on U251 CNS, 91.3%; in the assay with PC-3 prostate, 73.9%. Besides, the growth in the assay on SK-MEL-5 melanoma was 51.1%; in the assay on UACC-62 melanoma, 58.5%; in the assay on LOX IMVI melanoma, 79.9%; with SK-MEL-28 melanoma, 110%; in the assay on SK-MEL-2 melanoma, 46.6%; with EKVX NSCLC it was 94.3%. The growth is 105% with SN12C renal; 35.3% in the assay with UO-31 renal; 132% with TK-10 renal; 91.7% in the assay on CAKI-1 renal; 83.8% in the assay with A498 renal; 49.4% in the assay on HL-60(TB) leukemia.
On to `[Cl][Hg][n]1c(-c2ccco2)nc2ccccc21`, for which the growth in the assay on HCT-15 colon is 92%; in the assay on HT29 colon it was 104%; in the assay on SNB-75 CNS it was 91.7%; in the assay with SNB-19 CNS, 93.1%; in the assay on U251 CNS, 91.5%; with PC-3 prostate, 98.5%. For the same compound, the growth in the assay with SK-MEL-5 melanoma was 97%; in the assay on UACC-62 melanoma, 95.8%; in the assay with LOX IMVI melanoma, 15.4%; with SK-MEL-28 melanoma it was 108%; in the assay on SK-MEL-2 melanoma it was 93.5%; with EKVX NSCLC, 111%. The growth in the assay on SN12C renal was 94.8%; in the assay with UO-31 renal, 103%; in the assay on TK-10 renal it was 124%; in the assay on CAKI-1 renal, 107%; in the assay with A498 renal it was 114%; with HL-60(TB) leukemia, 95.5%. The growth with CCRF-CEM leukemia is 89.9%.
In the case of `CC1=C(CNO)C2=C(C)C3(CC3)[C@@](C)(O)C(=O)C2=C1`, the growth in the assay with HCT-15 colon is 12.1%; in the assay on HT29 colon, 41.4%; in the assay on SNB-75 CNS it was -58.8% (active); with SNB-19 CNS, 4.3% (active); in the assay with U251 CNS, -13.6% (active); in the assay with PC-3 prostate, 5.59% (active). Moreover, the growth is -67.4% (active) in the assay with SK-MEL-5 melanoma; 28.7% with UACC-62 melanoma; 52.8% in the assay on LOX IMVI melanoma; 50.2% with SK-MEL-28 melanoma; -44.4% (active) with SK-MEL-2 melanoma; 9.85% (active) with EKVX NSCLC. Also, the growth was 18.7% with SN12C renal; -57.7% (active) with UO-31 renal; -0.334% (active) with TK-10 renal; -9.31% (active) in the assay with CAKI-1 renal; -70.9% (active) with A498 renal; 8.14% (active) in the assay on HL-60(TB) leukemia. For the same compound, the growth in the assay with CCRF-CEM leukemia was 73.9%.
On to `O=NN1CCCc2cccc(O)c21`, for which the growth with HCT-15 colon was 27.2%; in the assay with HT29 colon, 94.6%; in the assay on SNB-75 CNS, 21.8%; in the assay on SNB-19 CNS it was 31%; in the assay with U251 CNS, 21.9%; with PC-3 prostate it was 51.8%. Also, the growth in the assay with SK-MEL-5 melanoma is 19.9%; with UACC-62 melanoma, 26.7%; in the assay on LOX IMVI melanoma, 23.9%; with SK-MEL-28 melanoma, 67.2%; with SK-MEL-2 melanoma, 56.1%; in the assay with EKVX NSCLC, 69.4%. Moreover, the growth in the assay with SN12C renal was 21.7%; with UO-31 renal, 20.9%; in the assay on TK-10 renal, 95.9%; with A498 renal, 86.8%; with CCRF-CEM leukemia, 30.2%.
Consider `CCOC(=O)c1c(C)n(Cc2ccccc2)c2cc(CN(C)C)c(O)cc12`, for which the growth in the assay with HCT-15 colon is 63.4%; with HT29 colon it was 37%; in the assay with SNB-75 CNS, 50.5%; in the assay with SNB-19 CNS, 72.2%; in the assay on U251 CNS, 67.8%; in the assay on PC-3 prostate it was 57.4%. The growth in the assay with SK-MEL-5 melanoma was 82.5%; in the assay with UACC-62 melanoma, 58.4%; with LOX IMVI melanoma, 28.8%; in the assay with SK-MEL-28 melanoma, 80.2%; in the assay on SK-MEL-2 melanoma it was 92.1%; in the assay with EKVX NSCLC, 64.1%. The growth in the assay with SN12C renal is 57.8%; with UO-31 renal, 43.8%; in the assay with ACHN renal, 81.5%; in the assay on CAKI-1 renal, 61.6%; in the assay on A498 renal, 43.2%; in the assay on HL-60(TB) leukemia, 62%. For the same compound, the growth in the assay on CCRF-CEM leukemia is 41.2%.
Turning to `CCOC(=O)[C@@H](C)C[C@H](Cc1ccccc1)NC(=O)c1csc([C@@H](C[C@H](C(C)C)N(C)C(=O)[C@H](CC)NC(=O)[C@H]2CCCCN2C)OC(C)=O)n1`, the growth in the assay on HCT-15 colon is 9.87% (active); with HT29 colon it was 4.72% (active); in the assay with SNB-75 CNS, 25.4%; in the assay on SNB-19 CNS it was 19.7%; in the assay on U251 CNS, 11.7%; in the assay with PC-3 prostate, 23.8%. Also, the growth with SK-MEL-5 melanoma was -52.9% (active); in the assay on UACC-62 melanoma, 30.9%; in the assay with LOX IMVI melanoma, 9.39% (active); with SK-MEL-28 melanoma it was 61.8%; with SK-MEL-2 melanoma, 26.8%; with EKVX NSCLC it was 38.6%. Moreover, the growth with SN12C renal is 19.1%; in the assay on UO-31 renal, 33.7%; with TK-10 renal, 69.6%; in the assay with A498 renal it was -13.5% (active); with HL-60(TB) leukemia it was -26.4% (active); in the assay with CCRF-CEM leukemia, 3.51% (active).
As for `CC(CC1CCCCC1)NCc1ccccc1` (stereo unspecified), the growth with HCT-15 colon is 94.4%; in the assay on HT29 colon, 93.2%; in the assay on SNB-75 CNS, 100%; with SNB-19 CNS, 100%; in the assay with U251 CNS, 106%; in the assay on PC-3 prostate, 88.6%. The growth was 99.1% in the assay with SK-MEL-5 melanoma; 93.3% in the assay on UACC-62 melanoma; 83.7% in the assay with LOX IMVI melanoma; 103% in the assay with SK-MEL-28 melanoma; 102% in the assay on SK-MEL-2 melanoma; 99.1% in the assay with EKVX NSCLC. The growth with SN12C renal was 94%; with UO-31 renal, 66.2%; with CAKI-1 renal, 99.9%; with A498 renal, 89.5%; with CCRF-CEM leukemia, 100%.
For `CC(C)=CCc1c(O)c(C(=O)CC(C)C)c(O)c2c(-c3ccccc3)cc(=O)oc12`, the growth in the assay on HCT-15 colon is 30.3%; in the assay on HT29 colon it was 66.5%; with SNB-75 CNS it was 81.3%; in the assay on SNB-19 CNS, 42.1%; with U251 CNS, 41.3%; with PC-3 prostate it was 19.6%. The growth in the assay on SK-MEL-5 melanoma is -41.3% (active); in the assay on UACC-62 melanoma it was 12.2%; with LOX IMVI melanoma it was 68.2%; in the assay on SK-MEL-28 melanoma, 39.2%; in the assay on SK-MEL-2 melanoma, 40.5%; with EKVX NSCLC, 36.7%. Also, the growth in the assay on SN12C renal was 33.7%; in the assay with TK-10 renal, 56.8%; in the assay on ACHN renal, 59.4%; with CAKI-1 renal it was 52.4%; in the assay on A498 renal, 32.6%; in the assay with HL-60(TB) leukemia it was 27.5%. The growth in the assay on CCRF-CEM leukemia is 23.6%.

The values are drawn from PubChem BioAssay (NCI).
